The values below come from PubChem BioAssay (NCI).

The nature of this test: NCI Yeast Anticancer Drug Screen. Data for the rad50 strain (AID 155).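 Also: 0% = growth of vehicle-only cultures of the same strain.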 The settings on record: S. cerevisiae rad50 strain growth inhibition, active compounds read high. Here is the method: Growth inhibition of yeast strains with defined genetic alterations is measured as a screen for potential anti-cancer activity. Selected strains with alterations in DNA damage repair or cell cycle control were exposed to compounds and growth inhibition was measured relative to vehicle treated controls. The strain used in this assay is rad50

The mark [1] stands for this setting: at 5.0 µM (retest, dose inferred, filed as 0.5).
Where [2] appears, read: at 50.0 µM (retest, dose inferred, filed as 5.0).

This is part of a sample that, as a whole, favours compounds with a hit. Of some 79,000 tested, about 15% had one in any assay. A number with no mark means an inactive call. Active and inactive are the calls of the source. Rule as the data show it: active = growth inhibition above about 70%; inactive = the rest.

In the case of `CN=C(N)NN=C(c1ccc(Cl)cc1)c1ccc(Cl)cc1`, the growth inhibition is 32% under setting [1], 99% (active) under setting [2] and 87.8% (active) (at 50.0 µM).

Consider `CC(CN(C)C)C(/C=C/c1ccc(Cl)c(Cl)c1)=N\Nc1ccccc1` (configuration not stated), for which the growth inhibition under setting [1] was 2%, the growth inhibition under setting [2] is 96% (active) and the growth inhibition (at 50.0 µM) is 54.1%.

Take `COc1cc(O)c2c(c1)C(=O)c1cc3c(c(O)c1C2=O)C(OC1OC(C)C(O)C(O)C1OC)C(OC)C(C)(O)C3=O` (configuration not stated): the growth inhibition is, setting by setting: under setting [1], 95% (active); under setting [2], 99% (active); (at 50.0 µM) 92.5% (active).

Regarding `N#Cc1ccc(C2Oc3ccc(Cl)cc3C=C2[N+](=O)[O-])cc1` (configuration not stated), the growth inhibition under setting [1] is 98% (active), the growth inhibition under setting [2] was 99% (active) and the growth inhibition (at 50.0 µM) is 84.7% (active).

On to `CCCCCCCCCCCC[n+]1ccc(C#N)cc1`, for which the growth inhibition under setting [1] was 27%, the growth inhibition under setting [2] is 81% (active) and the growth inhibition (at 50.0 µM) was 99.2% (active).

Regarding `O=C(c1ccccc1)c1c(CO[N+](=O)[O-])n([O-])c2ccccc2[n+]1=O`, the growth inhibition by setting is: under setting [1], 20%; under setting [2], 97% (active); (at 50.0 µM) 98.5% (active).

On to `O=[N+]([O-])C12CCCCC1([N+](=O)[O-])CCCC2` (configuration not stated), for which the growth inhibition runs as follows: under setting [1], -1%; under setting [2], 41%; (at 50.0 µM) 62.9%.

Regarding `C/C(=N\NC(=S)Nc1ccc(C(=O)O)cc1C)c1ccc2ccccc2n1`, the growth inhibition runs as follows: under setting [1], 1%; under setting [2], 55%; (at 50.0 µM) 86.2% (active).

With `Cc1cc2nc3n(c2cc1C)C(c1c(F)cccc1F)SC3` (configuration not stated), the growth inhibition by setting is: under setting [1], 25%; under setting [2], 24%; (at 50.0 µM) -6.85%.

As to `O=C(O)CC/C(=N\Nc1ccccc1)C(=O)O`, the growth inhibition is 3% under setting [1], 96% (active) under setting [2] and 97.2% (active) (at 50.0 µM).

For the compound `COc1ccc(/C=C2/C(=O)ON=C2C)cc1OC`, the growth inhibition by setting is: under setting [1], -15%; under setting [2], 35%; (at 50.0 µM) 93.3% (active).

Regarding `N#C/C(=C\NC(=S)C(N)=S)c1nc2ccccc2s1`, the growth inhibition is, setting by setting: under setting [1], 21%; under setting [2], 97% (active); (at 50.0 µM) 88.1% (active).

In the case of `C/C(=N/NC(=O)Nc1ccc(N=Nc2ccccc2)cc1)c1ccccn1`, the growth inhibition is, setting by setting: under setting [1], -15%; under setting [2], -12%; (at 50.0 µM) 15.2%.

As to `C/C(=N\NC(=S)N1CCC(C)CC1)c1cccc2cccnc12`, the growth inhibition is, setting by setting: under setting [1], -5%; under setting [2], 98% (active); (at 50.0 µM) 62.6%.
